Measured values from PubChem BioAssay.
Measured potencies and affinities stand elsewhere. Records with an inconclusive call do not appear. Activity calls are given as the source filed them. The rule behind the calls is not given here.

Assay: general cell-killing toxicity readout – plate reader, dry powder samples, cytotoxicity control for PAX8 inhibitor project, dose response (AID 743021)
Settings: cell line, non-specific cytotoxicity counter-screen; series mostly up to 35 µM; activity change, negative = cytotoxicity: at the top concentration

SMILES	activity change, negative = cytotoxicity	outcome
C[C@@H]1CCCCO[C@H](CN(C)Cc2ccncc2)[C@H](C)CN([C@H](C)CO)C(=O)c2cc(NC(=O)Nc3ccc(C(F)(F)F)cc3)ccc2O1	10.9% (inactive)	
COc1ccc(-c2cnc3c(NC=O)cc(-c4ccccc4OC)cn23)cc1OC	-18.5% (inactive)	
C[C@@H]1CN([C@@H](C)CO)C(=O)c2cc(N(C)C)ccc2O[C@@H](C)CCCCO[C@H]1CN(C)S(=O)(=O)c1ccc(F)cc1	-3.62% (inactive)	
CC(C)(C)c1nnc(NC(=O)CCS(=O)(=O)c2ccccc2)s1		inactive
COc1ccc(C#Cc2ccc([C@H]3[C@@H](CO)N4CCCCN(C(=O)Nc5ccccc5)C[C@H]34)cc2)cc1	-2.46% [at 15 µM] (inactive)	
COc1ccc2c3c([nH]c2c1)[C@@H](CO)N(C(=O)Nc1cccc(F)c1)CC31CCN(S(=O)(=O)c2cccc(C)c2)CC1	-6.99% (inactive)	
O=C(CN1C(=O)c2ccccc2S1(=O)=O)c1ccc(Cl)cc1Cl		inactive
C#CCN(C[C@@H]1[C@@H](OC(=O)NC2CCCC2)[C@@H](OC(=O)NC2CCCC2)Cn2c(=O)ccc(=O)n21)S(=O)(=O)c1ccc(C)cc1	-12.3% [at 16 µM] (inactive)	
C[C@@H]1CN([C@@H](C)CO)C(=O)c2cc(NC(=O)CCC(F)(F)F)ccc2O[C@@H](C)CCCCO[C@H]1CN(C)Cc1ccc(C(F)(F)F)cc1	-7.88% (inactive)	
C[C@@H]1CCCCO[C@@H](CN(C)Cc2ccncc2)[C@H](C)CN([C@@H](C)CO)C(=O)c2cc(NC(=O)Nc3ccc(C(F)(F)F)cc3)ccc2O1	-5.28% (inactive)	
C[C@H]1CCCCO[C@H](CN(C)C(=O)Nc2ccc(C(F)(F)F)cc2)[C@@H](C)CN([C@@H](C)CO)C(=O)c2cc(NS(=O)(=O)c3cccs3)ccc2O1	-10.2% (inactive)	
C=C(C)c1cccc(C(C)(C)NC(=O)N2CCN(c3ccccc3OC)CC2)c1	-33.1% (inactive)	
C[C@@H]1CCCCO[C@H](CN(C)C(=O)c2ccccc2)[C@H](C)CN([C@@H](C)CO)C(=O)c2cc(NC(=O)Nc3ccc(C(F)(F)F)cc3)ccc2O1	9.87% (inactive)	
C[C@H]1CCCCO[C@H](CN(C)Cc2ccc(C(F)(F)F)cc2)[C@@H](C)CN([C@@H](C)CO)C(=O)c2cc(NC(=O)Nc3ccc(F)cc3)ccc2O1	7.85% (inactive)	
C[C@@H]1CN([C@H](C)CO)C(=O)c2cc(NC(=O)Cc3ccccc3)ccc2O[C@@H](C)CCCCO[C@H]1CN(C)Cc1ccc(C(F)(F)F)cc1	-9.65% (inactive)	

Assay: IGROV1 cell killing – plate reader, dry powder samples, PAX8 inhibitor project, dose response (AID 743043);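 note: more negative means fewer viable cells or more cytotoxicity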
Settings: IGROV1 ovarian cancer cell cytotoxicity; series mostly up to 35 µM; activity change, negative = cytotoxicity: at the top concentration

SMILES	activity change, negative = cytotoxicity
COc1cccc(-c2ccc3c(c2)[C@@H]2[C@@H](CCN2S(=O)(=O)c2ccccc2C)[C@H](CO)N3C)c1	-1.88% [at 30 µM] (inactive)
C[C@@H]1CCCCO[C@H](CN(C)C(=O)Cc2ccccc2)[C@@H](C)CN([C@@H](C)CO)C(=O)c2cc(NS(=O)(=O)c3ccc(Cl)cc3)ccc2O1	-19.9% (inactive)
C[C@H](CO)N1C[C@H](C)[C@@H](CN(C)S(=O)(=O)c2ccc(Cl)cc2)OCCCC[C@H](C)Oc2ccc(NS(=O)(=O)c3ccc(F)cc3)cc2C1=O	1.82% (inactive)
COc1ccccc1NC(=O)N1CCCCN2[C@H](C1)[C@@H](c1ccc(-c3cccc(C#N)c3)cc1)[C@@H]2CO	0.997% [at 16 µM] (inactive)
COc1ccc(S(=O)(=O)Nc2ccc3c(c2)C(=O)N([C@H](C)CO)C[C@H](C)[C@H](CN(C)S(=O)(=O)c2ccc(F)cc2)OCCCC[C@H](C)O3)cc1	14.6% (inactive)
C[C@H]1CN([C@@H](C)CO)S(=O)(=O)c2ccc(C#Cc3ccccc3F)cc2O[C@H]1CN(C)C(=O)c1ccc2c(c1)OCO2	10.7% (inactive)
O=C(C1CCC1)N1CCCCN2[C@H](CO)[C@H](c3ccc(-c4cccc(F)c4)cc3)[C@H]2C1	2.71% (inactive)
C[C@H]1CCCCO[C@@H](CN(C)Cc2ccncc2)[C@@H](C)CN([C@@H](C)CO)C(=O)c2cc(NC(=O)Nc3ccc(C(F)(F)F)cc3)ccc2O1	2.36% (inactive)
COc1ccc(NC(=O)Nc2ccc3c(c2)C(=O)N([C@@H](C)CO)C[C@@H](C)[C@@H](CN(C)Cc2ccc(C(F)(F)F)cc2)O3)cc1	0.671% (inactive)
O=S(=O)(c1ccccc1F)N1CC[C@@H]2[C@H](CO)Nc3ccc(C4=CCCCC4)cc3[C@@H]21	9.4% (inactive)
C[C@@H]1CCCCO[C@@H](CN(C)Cc2ccc(C(F)(F)F)cc2)[C@H](C)CN([C@@H](C)CO)C(=O)c2cc(NS(=O)(=O)c3ccc(Cl)cc3)ccc2O1	-3.94% (inactive)
C[C@@H]1CCCCO[C@H](CN(C)Cc2ccncc2)[C@H](C)CN([C@H](C)CO)C(=O)c2cc(NC(=O)Nc3ccc(C(F)(F)F)cc3)ccc2O1	-13.2% (inactive)
C[C@@H]1CN([C@@H](C)CO)C(=O)c2cc(N(C)C)ccc2O[C@@H](C)CCCCO[C@H]1CN(C)S(=O)(=O)c1ccc(F)cc1	-1.19% (inactive)
COc1ccc(C#Cc2ccc([C@H]3[C@@H](CO)N4CCCCN(C(=O)Nc5ccccc5)C[C@H]34)cc2)cc1	-6.98% [at 30 µM] (inactive)
COc1ccc2c3c([nH]c2c1)[C@@H](CO)N(C(=O)Nc1cccc(F)c1)CC31CCN(S(=O)(=O)c2cccc(C)c2)CC1	2.69% (inactive)
O=C(CN1C(=O)c2ccccc2S1(=O)=O)c1ccc(Cl)cc1Cl	16.1% [at 50 µM] (inactive)
C[C@@H]1CCCCO[C@@H](CN(C)Cc2ccncc2)[C@H](C)CN([C@@H](C)CO)C(=O)c2cc(NC(=O)Nc3ccc(C(F)(F)F)cc3)ccc2O1	-9.22% (inactive)
C[C@H]1CCCCO[C@H](CN(C)C(=O)Nc2ccc(C(F)(F)F)cc2)[C@@H](C)CN([C@@H](C)CO)C(=O)c2cc(NS(=O)(=O)c3cccs3)ccc2O1	-10.7% (inactive)
C[C@@H]1CCCCO[C@H](CN(C)C(=O)c2ccccc2)[C@H](C)CN([C@@H](C)CO)C(=O)c2cc(NC(=O)Nc3ccc(C(F)(F)F)cc3)ccc2O1	-16.9% (inactive)
C[C@H]1CCCCO[C@H](CN(C)Cc2ccc(C(F)(F)F)cc2)[C@@H](C)CN([C@@H](C)CO)C(=O)c2cc(NC(=O)Nc3ccc(F)cc3)ccc2O1	-7.5% (inactive)
C[C@@H]1CN([C@H](C)CO)C(=O)c2cc(NC(=O)Cc3ccccc3)ccc2O[C@@H](C)CCCCO[C@H]1CN(C)Cc1ccc(C(F)(F)F)cc1	-10.5% (inactive)
